Source: PubChem BioAssay (National Center for Advancing Translational Sciences (NCATS))
Compounds with a hit are over-represented: about 7.5% of the library has one in this group of screens.
KinaseGlo FLuc = Counterscreen for Luciferase (Kinase-Glo TM) Inhibition; Kinase-Glo luciferase, ATP luminescence, 8 min; Potency, µM (doses to about 38.3 µM), inactives show at the highest dose activity change, negative = inhibition, usual class: inhibitors; actives 0.28% (n = 200,000); AID 1379, 2008; also: % is scaled to controls: 0 for no effect and ±100 for the full control effect; nearly all actives have a fitted effect of over 60% in size
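Recombinant Kinase-Glo luciferase, 10 uM ATP (linear range), luciferin; imidazole pH 7.2 / KCl / MgCl2 / Tween / BSA buffer; 8 min RT; luminescence.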
ELG1 genotoxic = qHTS screen for small molecules that induce genotoxicity in human embryonic kidney (HEK293T) cells expressing luciferase-tagged ELG1 | HEK293T ELG1-luciferase reporter, luminescence, 16 h | Potency, µM (top dose mostly 46 µM), without a hit: at the top dose activity change, positive = activation, hits mostly activators | actives 1.3% (n = 330,000) | AID 504466, 2011; also: % of control where 0% means no effect; nearly all actives have a fitted effect of over 60% in size
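DMSO vehicle served as control against compound-treated ELG1-luciferase HEK293T cells; exposure lasted 16 hr at 37 °C and 5% CO2, followed by ONE-Glo luminescence detection after 30 min.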
SMN2 splice enh = qHTS Assay for Enhancers of SMN2 Splice Variant Expression | AID 1458, 2008 | actives 2.8% (n = 210,000) | Potency, µM (highest dose often 46.1 µM), for inactives: at the highest dose activity change, positive = activation, usual class: activators | HEK293 SMN2-luciferase splicing reporter, luminescence, 30-36 h; also: % of control where 0% means no effect; nearly all actives have a fitted effect of over 55% in size
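qHTS luciferase splicing reporter: luminescence rises when SMN2 exon 7 is included in transfected HEK293 cells. Compound exposure lasted 30-36 h at 37C, with 4.5 mM final sodium butyrate as control, followed by a ONE-Glo read.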
NPC1 prom act = qHTS Assay for NPC1 Promoter Activators. Huh7 NPC1 promoter luciferase reporter, 24 h. Potency, µM (series often up to 9.22 µM), for inactives: at the highest dose activation, hits mostly activators. actives 2.4% (n = 320,000). AID 485313, 2010; also: % of control where 0% means no effect; nearly all actives have a fitted effect of over 60% in size
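Huh7 reporter cells (NPC1 promoter driving luciferase) are dosed with compound for 24 h at 37 °C, 5% CO2; luciferase detection reagent is then added and luminescence measured after 10 min at ambient temperature.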
Rab9 promoter act = qHTS Assay for Rab9 Promoter Activators; actives 2.8% (n = 320,000); Potency, µM (titrated, usually from 9.22 µM), without a hit: at the top dose activation, negative = inhibition, usual class: activators; AID 485297, 2010; Huh7 Rab9 promoter-luciferase reporter, luminescence, 24 h; also: % of control where 0% means no effect; nearly all actives have a fitted effect of over 60% in size
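Promoter activation is measured as luciferase luminescence in Huh7 cells stably transfected with a Rab9 promoter–luciferase construct, following 24 h compound exposure at 37 °C and 10 min reagent incubation at ambient temperature.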
FLuc modulator = qHTS profiling assay for firefly luciferase inhibitor/activator using purifed enzyme and Km concentrations of substrates (counterscreen for miR-21 project); Potency, µM (top dose mostly 57.5 µM), for the others: top-dose activity change, negative = inhibition, usual class: inhibitors; Luciferin 4-monooxygenase (Photinus pyralis), P08659; AID 588342, 2011; purified FLuc, Km substrates, luminescence inhibition; actives 6.9% (n = 360,000);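 also: plate controls were vehicle for no effect and reference inhibitor for full effect; nearly all actives have a fitted effect of over 55% in size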
Target sequence (P08659 whole entry, looked up): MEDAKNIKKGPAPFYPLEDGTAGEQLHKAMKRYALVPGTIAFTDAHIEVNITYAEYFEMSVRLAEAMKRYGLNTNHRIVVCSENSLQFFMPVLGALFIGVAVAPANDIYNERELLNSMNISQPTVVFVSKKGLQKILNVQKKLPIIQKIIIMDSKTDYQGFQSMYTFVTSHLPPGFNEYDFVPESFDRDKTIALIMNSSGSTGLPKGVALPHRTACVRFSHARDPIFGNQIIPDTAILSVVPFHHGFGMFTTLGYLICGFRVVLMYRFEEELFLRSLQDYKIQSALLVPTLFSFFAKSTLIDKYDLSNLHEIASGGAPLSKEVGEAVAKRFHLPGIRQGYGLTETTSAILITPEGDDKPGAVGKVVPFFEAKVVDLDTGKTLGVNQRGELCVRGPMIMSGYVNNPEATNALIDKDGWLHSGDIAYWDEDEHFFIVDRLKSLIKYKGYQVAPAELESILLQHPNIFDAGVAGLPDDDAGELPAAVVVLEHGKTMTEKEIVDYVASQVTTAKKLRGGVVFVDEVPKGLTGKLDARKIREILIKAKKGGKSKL
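Purified P. pyralis luciferase (10nM final) with 10uM D-luciferin and 10uM ATP (Km levels) in 50mM Tris acetate pH 7.5, 10mM Mg acetate, 0.01% Tween-20, 0.05% BSA; qHTS 6-point titration, ~60 µM downward; luminescence read.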
Active calls of the source: *; ? = inconclusive; · = no result shown; [ ] = dose if it differs, or a comment. Calls follow the shape of the dose curve; as a rule, active = well fitted curve in the direction sought with a large enough effect; inconclusive = small, poorly fitted or top-dose-only effect, or another doubt; inactive = no such curve, though single readings can be large; an effect the other way counts as inactive or inconclusive. Potency is read from the fitted curve at half-maximal effect.

SMILES	KinaseGlo FLuc	ELG1 genotoxic	SMN2 splice enh	NPC1 prom act	Rab9 promoter act	FLuc modulator
CCOc1ccc2nc(SCC)[nH]c2c1	-6%	16%	4%	?	?	19µM*
O=C(COC(=O)c1ccccc1-n1cnnn1)c1ccc(Br)cc1	·	18µM*	·	-3%	-1%	5.4µM*
Cc1nc(NC(=O)c2ccc(F)cc2)sc1C(=O)Nc1ccc2c(c1)CCC2	?	7%	?	0%	5%	13µM*
CC(=O)Nc1cccc(NC(=O)CN2C(=O)CCSc3ccccc32)c1	·	·	13%	·	·	-8%
O=C(O)c1cc(-c2ccc3ccccc3c2)nc2ccc(F)cc12	·	2%	·	0%	-3%[1.84 µM]	2.7µM*
COc1ccc(/C=C2\SC(=S)N(Cc3cccnc3)C2=O)cc1C	2%	4%	-18%	2%	1%	5.4µM*
CC(=O)Nc1cc(-c2nc3cc(Cl)ccc3o2)ccc1C	·	·	·	·	·	-18%
N#Cc1ccc2c(c1)C[C@]1(c3ccsc3)Oc3c(c(=O)oc4ccc(F)cc34)C2O1	·	·	·	-3%[1.84 µM]	-7%[1.84 µM]	?
O=C(Cn1ncc2c(Cl)cccc21)NCc1cccc(F)c1	·	·	·	·	·	-2%
O=[N+]([O-])c1cccnc1Oc1ccc(OCc2ccccc2)cc1	·	?	·	?	?	17µM*
CCc1ccc(C(=O)c2cn(CC(=O)Nc3ccc4c(c3)OCO4)c3ccc(OC)cc3c2=O)cc1	·	·	2%	·	·	-9%
CN(CCCNC(=O)Cn1ncc2c([nH]c3ccccc32)c1=O)Cc1ccccc1	·	·	·	·	·	0%
COc1ccccc1NC(=O)Nc1ccc2c(c1)nnn2C	-7%	13µM*	?	?	3.2µM*	12µM*
COc1cccc(OCCSc2nc(N)cc(N)n2)c1	-5%	?	-63%	?	?	24µM*
Cc1c2cnn(-c3ccccc3)c(=O)c2c(C)n1C(C)C(=O)Nc1ccccc1C(F)(F)F (stereo not given)	·	·	-13%	·	·	-1%
O=C(N/N=C/c1ccccc1F)c1ccccc1OCc1ccccc1	·	-12%	·	-23%	-19%	17µM*
O=C(N/N=C/c1cccc(F)c1)c1ccc(Cl)cc1	-2%	?	16µM*	4µM*	3.2µM*	2.4µM*
Cc1cc(N2CCN(C)CC2)nc2ccc(NC(=O)Nc3ccccc3Cl)cc12	·	·	·	·	·	1.7µM*
Cc1ccc(C2=NN=C(NC(=O)C(F)(F)F)SC2)cc1	0%	?	·	1.4µM*	0.79µM*	17µM*
NC(=O)[C@H]1CC2(CC(c3cccc(NC(=O)COc4ccc(Cl)cc4)c3)=NO2)CN1C(=O)c1ccccc1C(=O)c1ccccc1 (stereo not given in full)	·	-11%	·	-3%	-4%	?
Cc1cccc(/N=C/c2nc(-c3ccccc3Br)oc2O)n1	-3%	2%	-22%	-1%	-2%	7.6µM*
Cc1cc(C(=O)OC2CCOC2=O)c2ccccc2n1 (stereo not given)	0%	-1%	-11%	2%	-1%	1%
O=C(CSc1nc2ccccc2s1)N/N=C/c1ccccc1C(=O)O	·	?	·	8%	11%	?
COc1ccc(OC)c(/C=N/NC(=O)c2cnccn2)c1	·	0%	·	2%	-6%	0%
Clc1ccccc1CSc1nnc(-c2ccncc2)o1	-7%	9%	10µM*	?	?	17µM*
SMILES	KinaseGlo FLuc	ELG1 genotoxic	SMN2 splice enh	NPC1 prom act	Rab9 promoter act	FLuc modulator
O=CN/N=C/c1c(O)ccc2ccccc12	·	0%	·	-33%	-29%	-1%
CCCCNC(=O)c1ccc2nc(-c3ccco3)c(-c3ccco3)nc2c1	-4%	1%	-9%	2%	4%	?
CCN1C(=O)c2ccccc2S(=O)c2ccc(C(=O)N3CCN(c4cccc(Cl)c4)CC3)cc21 (stereo not given)	·	·	16%	·	·	-1%
CC(=O)Nc1ccccc1OCc1cc(=O)n2c(C)csc2n1	·	·	-10%	·	·	-2%
O=C(Nc1cccc(C(F)(F)F)c1)c1noc2c1CCc1ccccc1-2	·	·	-7%	·	·	?
COc1cccc(OC(=O)c2cc3ccccc3oc2=O)c1	-7%	11%	-3%	2%	-3%	13µM*
CC(C)OC(=O)c1ccc2nc3ccccc3nc2c1	·	?	·	2.8µM*	0.71µM*	1.7µM*
COc1ccc(-c2csc(Nc3cccc(C)n3)n2)cc1	·	4.6µM*	·	0.89µM*	0.89µM*	2.7µM*
O=C(CN1C(=O)CSc2ccc(S(=O)(=O)N3CCCC3)cc21)NCc1ccc(F)cc1Cl	·	·	·	·	·	-13%
Cc1ccc(OC(=O)c2cccc([N+](=O)[O-])c2)c(-n2nc3ccccc3n2)c1	0%	?	13µM*	3.5µM*	2.8µM*	?
Fc1ccc(-c2cn3cc(Cc4ccccc4Cl)sc3n2)cc1	·	·	2.2µM*	·	·	0.48µM*
O=C(Nc1ccc(C(=O)OCc2cc(=O)n3c4c(sc3n2)CCCC4)cc1)c1ccc(Cl)cc1	·	·	·	·	·	2%
Cc1ccc(Cn2cccc2C2=NC(C)(C)CO2)cc1	·	·	10%	·	·	0%
Cc1cc(C)c(NC(=O)c2cc(CN3CCOCC3)on2)c(C)c1	·	·	·	·	·	-5%
Nc1[nH]n2c(=O)cc(-c3ccccc3)nc2c1N=Nc1ccccc1	0%	-5%	-91%	-11%	-22%	17µM*
Cn1c2c(c(=O)c3ccccc31)C[C@@H](O)C(C)(C)O2	0%	·	6%	·	·	·
Cc1cccc(N=C/C(C(=O)C(F)(F)F)=C(\O)c2ccco2)c1	-6%	1%	6%	-4%	0%	10%
O=C(Cn1c(/C=C/c2ccccc2)nc2ccccc21)Nc1ccc(F)cc1	-8%	?	?	21%	?	4.8µM*
COC(=O)CNC(=O)C1(CC(C)C)C=CCN1C(=O)c1ccccc1 (stereo not given)	-4%	·	?	·	·	·
COc1ccc(CNC(=O)CSc2ccsc2[N+](=O)[O-])cc1	2%	?	?	?	2.2µM*	17µM*
COc1ccc(-c2noc(Cn3c(=O)c4ccccc4n(CC(=O)Nc4cccc(OC)c4)c3=O)n2)cc1	·	·	·	·	·	-3%
CC(=O)O[C@@H]1CC(C)=C2[C@H]1[C@H](C)CC[C@H]2/C=C(\C)C(=O)O	·	·	1%	·	·	·
